Screening results: PubChem BioAssay, Broad Institute
PDI inh – PDI (human) enzyme inhibition; P07237; PDI insulin aggregation turbidity, A650, 90 min; inhibition, % at 10 µM; 0.052% of 350,000 active;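 active = mean inhibition across replicates of 30% or more, whatever share of single replicates reach that level; inconclusive = mean inhibition below 30% while every single replicate reaches 30%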
SIRT5 block – sirtuin-5 (human) deacylase inhibition. 1.1% of 330,000 active. Q9NXA8. Purified SirT5, succinyl-peptide AMC, trypsin-coupled fluorescence. inhibition, % at 15 µM. AID 652115; in the data active = inhibition above about 15%; inconclusive = no clear call, values can overlap the other calls
Target sequence (Q9NXA8 whole entry, looked up): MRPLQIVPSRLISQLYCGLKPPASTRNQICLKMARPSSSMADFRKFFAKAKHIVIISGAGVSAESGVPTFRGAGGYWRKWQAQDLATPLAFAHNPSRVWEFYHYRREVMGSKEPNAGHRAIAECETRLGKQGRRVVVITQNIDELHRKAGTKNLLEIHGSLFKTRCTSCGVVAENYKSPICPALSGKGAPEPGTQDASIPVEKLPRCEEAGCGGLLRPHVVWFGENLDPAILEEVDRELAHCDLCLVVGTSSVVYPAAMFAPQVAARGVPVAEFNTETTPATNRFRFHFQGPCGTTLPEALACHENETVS
DENV2 CPE – protects cells from dengue virus 2 cytopathic effect | DENV2-infected cells, cytopathic effect rescue, plate reader | CPE inhibition, % at 9.99 µM | 1.7% of 350,000 active; in the data active = CPE inhibition above about 20%, passing the limit was not always enough; inconclusive = no clear call, values can overlap the other calls; tested in BHK-21 cells;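 note: 0% = median of neutral control wells and 100% = median of positive control wells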
Rtt109 HAT inh – blocks Candida albicans Rtt109/Vps75 acetyltransferase activity; Q5AAJ8; purified Rtt109/Vps75, ThioGlo CoA-SH fluorescence, 4 h; inhibition, % at 34.9 µM; 0.16% of 330,000 active; AID 540336;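 active = inhibition of at least 50% in every replicate; inconclusive = best replicate reaches 50% inhibition but some replicates fall short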
Target sequence (Q5AAJ8 whole entry, looked up): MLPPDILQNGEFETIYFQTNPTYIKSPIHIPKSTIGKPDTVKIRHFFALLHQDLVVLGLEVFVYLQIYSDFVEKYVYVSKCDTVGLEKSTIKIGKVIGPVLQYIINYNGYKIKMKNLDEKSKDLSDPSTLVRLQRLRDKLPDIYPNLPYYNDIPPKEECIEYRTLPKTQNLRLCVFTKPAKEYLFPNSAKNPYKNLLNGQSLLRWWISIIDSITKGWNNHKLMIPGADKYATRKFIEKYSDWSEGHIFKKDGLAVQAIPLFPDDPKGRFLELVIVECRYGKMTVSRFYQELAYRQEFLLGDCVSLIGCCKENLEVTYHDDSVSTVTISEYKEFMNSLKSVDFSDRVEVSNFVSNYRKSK
ERp5 block – inhibitors of human ERp5; Q15084; ERp5 insulin aggregation, absorbance 650 nm, 90 min; inhibition, % at 9.99 µM; 0.05% of 350,000 active;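 active = mean replicate inhibition above about 25%, with every replicate also reaching it, limit read from the data, passing the limit was not always enough; inconclusive = only one of those two criteria met; inactive = neither criterion met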
The depositor's hits bear a star; ? = inconclusive; . = no result given. Shown are actives, neighbours in structure and some others; about 2.3% of the full set was active somewhere.

SMILES | PDI inh | SIRT5 block | DENV2 CPE | Rtt109 HAT inh | ERp5 block
Cc1ccc(-c2ccc(C3[C@@H]4CN(S(=O)(=O)c5cccc(C)c5)C[C@H]3N4)cc2)cc1 (some centres not stated) | . | 28* | 3 | . | -3
CCS(=O)(=O)N1CC2(C1)[C@@H](c1ccccc1)[C@H](CO)N2Cc1ccc(F)cc1 | . | 16* | 35* | . | 1
Cc1ccc(CN2C(=O)CSc3ccc(C(=O)NCCN4CCOCC4)cc32)cc1 | -5 | . | . | 6 | .
COc1ccc2c3c(n(C)c2c1)[C@H](CO)N(C(=O)NC(C)C)CC31CCN(CC2CCCC2)CC1 | . | 1 | 40* | . | -11
COc1ccc(NC(=O)Nc2ccc3c(c2)C(=O)N([C@H](C)CO)C[C@H](C)[C@@H](CN(C)Cc2ccc(C(F)(F)F)cc2)O3)cc1 | . | 19* | 20* | . | -3
CCS(=O)(=O)NCC[C@@H]1CC[C@@H](NC(=O)C2CC2)[C@@H](CO)O1 | . | -5 | 46* | . | -1
Cc1ccc(C(=O)N/C(=C\c2cccs2)C(=O)NCCCn2ccnc2)cc1 | 2 | . | . | -6 | .
O=[N+]([O-])c1ccccc1N=Nc1ccc(O)cc1O | -5 | . | -6 | . | 4
COc1cccc(=O)c2c(C)n(-c3ccc(C(=O)O)cc3)c(C)c12 | 3 | 8 | -2 | 4 | -3
O=C(O)c1ccc(-c2ccc(/C=C3\NC(=O)N(Cc4ccc(Cl)cc4)C3=O)o2)cc1Cl | -6 | 26* | 6 | 19 | -3
O=C(Nc1ccc(S(=O)(=O)Nc2nccs2)cc1)c1cccc(F)c1 | -1 | 32* | 5 | -4 | -2
CCCNC(=O)N1C[C@@H](C)[C@H](OC)CN(C)C(=O)c2cc(NC(=O)CCC)ccc2OC[C@H]1C | . | 0 | 4 | . | 4
COCCN(C[C@H]1[C@H](c2ccccc2)[C@@H](CO)N1C(C)=O)C(=O)c1ccncc1 | . | 1 | 26* | . | -1
Cc1cc(=O)oc2c(C)c(OC(C)C(=O)NCCCN3CCCC3=O)ccc12 (configuration not stated) | -2 | 26* | -1 | -5 | -17
COc1ccc(-c2nnc3ccc(SCC(N)=O)nn23)cc1OC | -11 | . | . | 1 | .
COc1cccc(C(=O)Nc2ccc3c(c2)C(=O)N(C)C[C@H](OC)[C@@H](C)CN(C(C)=O)[C@H](C)CO3)c1 | . | -1 | 64* | . | -3
COC(=O)c1ccc2nc(-c3ccc(C)cc3)c(Cc3ccc(C)cc3)n2c1 | . | -3 | -3 | . | -4
C[C@H](CO)N1C[C@H](C)[C@@H](CN(C)Cc2ccccc2F)Oc2ncc(C3=CCCC3)cc2C1=O | . | -2 | 9 | . | 1
Nc1nc2c(ncn2[C@@H]2O[C@H](CNCc3ccc(F)c(N4CCOCC4)c3)[C@@H](O)[C@H]2O)c(=O)[nH]1 | . | -2 | 26* | . | -6
COc1ccc(-c2cn(CC[C@@H]3CC[C@H](NC(=O)NC(C)C)[C@@H](CO)O3)nn2)cc1 | . | -5 | 14 | . | -6
C[C@H]1CN([C@@H](C)CO)C(=O)c2cccc(NC(=O)Nc3cccc4ccccc34)c2O[C@@H]1CN(C)C(=O)Nc1ccc(F)cc1 | . | . | -8 | . | 6
COc1ccc(NC(=O)CN(C)C(=O)CC2CCCC2)cc1 | -4 | -4 | 20* | 11 | -3
C[C@H]1CN([C@@H](C)CO)C(=O)c2cc(NC(=O)Cc3cn(C)c4ccccc34)ccc2O[C@@H]1CN(C)CC1CC1 | . | 6 | -2 | . | 4
CCOc1ccc(Cl)cc1CNCCCSc1nc(C)cc(C)n1 | 5 | 20* | -6 | 3 | 3
CC(=O)OCCCNc1cc(Sc2nc3ccccc3s2)c2nonc2c1[N+](=O)[O-] | 16 | . | . | 2 | .
SMILES | PDI inh | SIRT5 block | DENV2 CPE | Rtt109 HAT inh | ERp5 block
COc1ccc(CN2C(=O)C3C4C=CC(C4)C3C2=O)cc1 (configuration not stated) | -1 | 2 | 7 | -1 | 2
Cn1c(SCc2nc(-c3ccc(Cl)cc3)no2)nnc1-c1cccs1 | -14 | 33* | . | 2 | -1
Cc1ccc(S(=O)(=O)N(C)C[C@@H]2OCCCC[C@H](C)Oc3ccc(NC(=O)c4ccncc4)cc3C(=O)N([C@@H](C)CO)C[C@H]2C)cc1 | . | 7 | 1 | . | 4
C[C@H](CO)N1C[C@H](C)[C@@H](CN(C)C(=O)c2cnccn2)Oc2cc(C#CC3CC3)ccc2S1(=O)=O | . | -4 | -11 | . | 2
O=C(CSc1ncccn1)N/N=C/c1cccc([N+](=O)[O-])c1 | -2 | . | . | -6 | .
O=C(CC1CC1)N1CC2(C1)[C@H](c1ccccc1)[C@@H](CO)N2C(=O)c1cccnc1 | . | -2 | -5 | . | 3
CC1CN(S(=O)(=O)c2ccc(Cl)c(C(F)(F)F)c2)CC(C)O1 (configuration not stated) | -16 | 15* | 2 | 4 | -10
CCO[C@H]1OC(C(=O)O)=C[C@@H](c2coc3ccccc3c2=O)[C@@H]1CCCO | 0 | -1 | -12 | 9 | 1
CSc1nc(N(C)CCO)c2sc3nc(-c4ccco4)c4c(c3c2n1)CCC4 | -1 | . | . | 1 | .
O=C(O)C[C@H]1C[C@@H]2c3cc(NC(=O)Cc4ccncc4)ccc3O[C@@H]2[C@@H](CO)O1 | . | 2 | 90* | . | 1
CC(C)NC(=O)N1CC(=O)N2[C@H](CO)[C@H](c3ccc(C#CCN(C)C)cc3)[C@@H]2C1 | . | 2 | 23* | . | -3
CCC1=C2CC[C@H]3C(=O)N(CC)C(=O)[C@H]3[C@H]2[C@@]2(Cc3ccccc3)C(=NCCOC)OC(=O)N2C1=O | 5 | . | -2 | 0 | 1
COc1ccccc1C(=O)Nc1ccc2c(c1)CN(Cc1cnc(C)s1)CC2 | 3 | 0 | 33* | 4 | 8
COCCNC(=O)CCC1CCN(Cc2ccc(-c3ccccc3)cc2)CC1 | -3 | 12 | 48* | 4 | 3
CCOC(=O)/C=C/C(=O)Nc1ccc(S(=O)(=O)Nc2c(C)cc(C)cc2C)cc1 | 2 | 2 | -1 | -10 | 2
O=C(C1CC1)N1[C@H](CO)[C@H](c2ccccc2)C12CN(CCC(F)(F)F)C2 | . | -13 | 16 | . | -1
O=C(Cc1cccc(NC(=O)C2CCCN(C(=O)C3CCCCC3)C2)c1)Nc1ccc(C(=O)N2CCOCC2)cc1 (configuration not stated) | -3 | 3 | 24* | 3 | 0
